According to PubChem BioAssay (Tox21):
Results filed as inconclusive are left out. A number with no mark means an inactive call. The source made the active and inactive calls. Calls come from the whole dose curve; as a rule, active = well fitted cell-killing curve with a large enough effect in the repeat runs; inconclusive = weak or mixed curves, or effect the other way; inactive = flat fitted curve, though single readings scatter.

assay: qHTS assay to identify small molecule antagonists of the androgen receptor (AR) signaling pathway using the MDA cell line - cell viability counter screen (AID 743041; note: nearly all actives have a fitted effect of over 45% in size); details: MDA-kb2 viability, CellTiter-Fluor, 16 h, cells co-treated with R1881 androgen agonist; series mostly up to 70.3 µM; viability change, negative = cytotoxic: at the top concentration
From the text: National Center for Advancing Translational Sciences [NCATS]
NIH Chemical Genomics Center [NCGC]
U.S. Environmental Protection Agency [EPA]
National Institutes of Environmental Health Sciences [NIEHS]
National Toxicology Program [NTP]
U.S. Food and Drug Administration [FDA]
Androgen receptor (AR), a nuclear hormone receptor, plays a critical role in AR-dependent prostate cancer and other androgen related diseases. Endocrine disrupting chemicals (EDCs) and their interactions with steroid hormone receptors like AR may cause disruption of normal endocrine function as well as interfere with metabolic homeostasis, reproduction, developmental and behavioral functions. To identify the compounds that inhibit AR signaling, MDA-kb2 AR-luc cell line (from ATCC, deposited by Wilson et al.) was used to screen the Tox21 10K compound library. MDA-kb2 AR-luc cell line is human breast carcinoma cell line that was stably transfected with a luciferase reporter gene under control of the MMTV promoter containing response elements for both androgen receptor (AR) and glucocorticoid receptor (GR). The cytotoxicity of the Tox21 compound library against the MDA-kb2 AR-luc cell line was tested in parallel by measuring the cell viability using CellTiter-Fluor assay (Promega, Madison, WI) in the same wells.
Tox21 Assay Protocol Summary:
MDA-kb2 AR-luc cells were dispensed at 3,000 cells/4 uL/well of culture medium into white wall/solid-bottom 1536-well plates using a Multidrop Combi (ThermoFisher Scientific, Waltham, MA) dispenser. After the assay plates were incubated at a 37C and 0% CO2 for 5 hr, 23 nL of compounds dissolved in DMSO, positive controls or DMSO only was transferred to the assay plate by a Pintool station (Kalypsys, San Diego, CA), followed by addition of 1 uL of agonist (R1881) in culture medium using a Bioraptr Flying Reagent Dispenser (FRD) workstation (Beckman Coulter, Indianapolis, IN, USA). The plates were incubated at a 37C and 0% CO2 for 16 h. After 15.5 h incubation, 1uL of CellTiter-Fluor reagent (Promega) was added using a Bioraptr FRD to each plate for measuring cytotoxicity. The fluorescence intensity was quantified on a ViewLux plate reader (PerkinElmer, Shelton, CT) following 30 min incubation at 37C and 0% CO2.
% is set by controls: 0 for no effect and ±100 for the full control effect; potency is the fitted concentration of half-maximal effect.

Structure (SMILES)	Potency	viability change, negative = cytotoxic
CC[C@H]1CC[C@H](NCc2cc3c(cc2OC)[C@H]2C[C@H]2C(=O)N3C)[C@H](c2ccccc2)N1	68.6 µM (active)	–
CC(=O)Nc1ccc(C)c(Cl)c1	–	8.01%
Nc1ccc2ccccc2c1S(=O)(=O)O	–	-5.75% [at 95 µM]
CCCCNc1cc(C(=O)O)cc(S(N)(=O)=O)c1Oc1ccccc1	–	7.38% [at 32.5 µM]
Cn1cnc2c(F)c(Nc3ccc(Br)cc3Cl)c(C(=O)NOCCO)cc21	–	-16.2%
CC(=O)Oc1cc(C(C)C)c(OCCN(C)C)cc1C	–	-1.45% [at 32.5 µM]
CC(C)(C)C1CCCCC1=O (stereo not given)	–	2.22%
CN1CCN(c2c(F)cc3c(=O)c(C(=O)O)cn4c3c2SCC4)CC1	–	-1.22%
Oc1ccccc1C=NCc1ccccc1	–	14.1%
COc1cc2c(cc1N)oc1ccccc12	–	9.26% [at 95 µM]
CC1(C)S[C@@H]2[C@H](NC(=O)C(C(=O)O)c3ccccc3)C(=O)N2[C@H]1C(=O)O (stereo not given in full)	–	-3.36%
CCc1nnc(NS(=O)(=O)c2ccc(N)cc2)s1	–	4.11%
Cc1c(C(=O)NCCO)[n+](=O)c2ccccc2n1[O-]	–	0.219%
CN(C)CCOc1ccccc1Cc1ccccc1	–	-0.806%
ICCc1ccccc1	–	-9.36%
CN(C)C(=O)NC1(c2ccccc2)CCN(CCC[C@]2(c3ccc(Cl)c(Cl)c3)CCCN(C(=O)c3ccccc3)C2)CC1	–	-0.212% [at 32.5 µM]
CN(CC1(C)CCCO1)S(=O)(=O)c1ccc(Cl)c(S(N)(=O)=O)c1 (stereo not given)	–	21.8%
FC(F)(F)C(Cl)(Cl)Cl	–	3.54%
CCCCCCC	–	-4.57% [at 95 µM]
C=CCc1cc(OC)c(O)c(C(=O)NCCO)c1	–	4.35%

Structure (SMILES)	Potency	viability change, negative = cytotoxic
CCCCCCCOC(=O)CCC	–	17.9%
CCCCCCCCCC/C=C/C#N	–	24.5%
CCOC(=O)COc1ccc2c(c1)CC(NCC(O)c1cccc(Cl)c1)CC2 (stereo not given)	–	-0.924%
CNCCC(Oc1ccccc1OC)c1ccccc1 (stereo not given)	–	6.08%
COc1cc(N)c(Cl)cc1C(=O)NC1CCN(Cc2ccccc2)CC1	–	-0.235% [at 32.5 µM]
CCN(CCCc1ccccc1)CCCc1ccccc1	–	8.95% [at 32.5 µM]
COc1ccc(S(=O)(=O)Nc2nnc(CC(C)C)s2)cc1	inactive	–
CC1=CC(=O)CC(C)(C)C1=O	–	-0.54% [at 95 µM]
CCCc1c2oc(C(=O)O)cc(=O)c2cc2c(=O)cc(C(=O)O)n(CC)c12	–	-0.836%
Cc1c(N)cccc1N	–	-3.96% [at 95 µM]
CCCN(CCC)C(=O)C(CCC(=O)O)NC(=O)c1ccccc1 (stereo not given)	–	-4.09%
O=C(O)[C@@H](O)[C@H](O)[C@H](O)[C@@H](O)C(=O)O	–	-0.971%
O=C1N(c2ccccc2)c2ccccc2C1(Cc1ccncc1)Cc1ccncc1	–	6.73%
O=C(O)[C@@H]1CSCN1	–	-4.92%
CC(C)(CO)[C@@H](O)C(=O)NCCC(=O)O	inactive	–
COc1nc(C)nc(NC(=O)NS(=O)(=O)c2ccccc2OCCCl)n1	–	7.3%
COc1cc(Cl)ccc1Cl	–	-3.92% [at 95 µM]
CCNCCO	–	5.69%
COc1ccc(Nc2ccc(OC)cc2)cc1	–	-3.22% [at 95 µM]
CC(C)CCCCCCc1ccc(OCCOCCO)cc1	–	-3.29% [at 95 µM]
